Screens from PubChem BioAssay.
CCT chaperon mod: changes cytosolic chaperonin activity | purified chaperonin ATPase assay, HTRF ADP detection, 30 min | activity change, % (no concentration beside the values), hits read low | 360,000 compounds, 0.3% hits; in the data active = activity change below about -30%
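TRiC (40 or 20 nM final, by batch activity) in 30 mM Tris pH 7.4, 100 mM KCl, 5 mM MgCl2, 1 mM DTT was treated with compound at 76 uM single dose, then 10 uM ATP, 30 min at 37 °C. ADP was read by HTRF Transcreener.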
VDR inhibitor: blocks the human vitamin D receptor. Potency, µM, for the others: max response, negative = inhibition, actives largely listed as inhibitors. VDR-SRC2-3 peptide fluorescence polarization, 2 h. 400,000 compounds, 0.93% hits. P11473. AID 504847; also: potency is read from the fitted curve at half-maximal effect
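After 23 nl compound addition and a short centrifugation, plates sat for 2 hours at ambient temperature; polarization of fluorescence then indicated loss of VDR binding to peptide SRC2-3.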
Sfp inh: inhibitors of Bacillus subtilis Sfp phosphopantetheinyl transferase. 310,000 compounds, 3.5% hits. Potency, µM, for the others: largest response in the series, negative = inhibition, usual class: inhibitors. Biochemical Sfp PPTase activity, qHTS;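 also: the enzyme is Sfp with the accession as filed and its product quenches rhodamine fluorescence; potency is read from the fitted curve at half-maximal effect; 0% = enzyme reaction without inhibitor and -100% = no enzyme wells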
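After 15 min at room temperature with compound, 15 nM Sfp received 5 uM rhodamine-CoA plus 12.5 uM BHQ-2-ybbR (50 mM Hepes pH 7.6, 10 mM MgCl2). Rate came from the fluorescence difference over 30 min, ex 525/em 598 nm.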
G9a block: inhibitors of human histone lysine methyltransferase G9a | Q96KQ7 | Potency, µM (doses to about 102 µM), inactives show at the highest dose activity, negative = inhibition, usual class: inhibitors | G9a H3K9 monomethylation, AlphaScreen, 2 h | AID 504332 | 350,000 compounds, 8.8% hits; also: potency is read from the fitted curve at half-maximal effect; nearly all actives have a fitted effect of over 75% in size
Target sequence (Q96KQ7 913-1193 limits assumed): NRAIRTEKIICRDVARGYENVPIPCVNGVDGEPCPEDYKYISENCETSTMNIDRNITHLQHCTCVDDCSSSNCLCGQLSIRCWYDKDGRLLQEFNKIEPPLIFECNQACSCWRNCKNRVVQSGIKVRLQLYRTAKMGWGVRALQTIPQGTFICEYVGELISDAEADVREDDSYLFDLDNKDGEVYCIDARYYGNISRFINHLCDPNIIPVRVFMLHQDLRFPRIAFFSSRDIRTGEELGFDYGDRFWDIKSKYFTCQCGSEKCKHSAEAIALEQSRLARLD
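Step 1: enzyme (final 20 nM) with compound, 15 min RT. Step 2: substrate peptide 500 nM and SAM 20 uM, 2 h RT. Step 3: anti-H3K9me1 antibody and AlphaScreen beads, 10 min, then plate read.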
PLK1 PBD block: PLK1 (human) polo-box domain binding inhibition. 360,000 compounds, 2.8% hits. P53350. Plk1 PBD binding of FITC phosphopeptide, fluorescence polarization. Potency, µM, for the others: max response, negative = inhibition, most hits filed as inhibitors; also: potency is read from the fitted curve at half-maximal effect; series mostly up to about 57 µM; nearly all actives have a fitted effect of over 65% in size
Mm-Cpn inhibitor: blocks the Methanococcus maripaludis chaperonin Mm-Cpn; purified Mm-Cpn ATPase, ADP Transcreener TR-FRET; Potency, µM (titrated, usually from 76.9 µM), for the others: top-dose activity, negative = inhibition, usual class: inhibitors; 330,000 compounds, 0.031% hits; AID 504842; also: potency is read from the fitted curve at half-maximal effect; nearly all actives have a fitted effect of over 80% in size
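Quantitative HTS used 25 nM Mm-CPN and 10 uM ATP in magnesium/KCl Tris buffer, pH 7.4, with 1 mM DTT. Hydrolysis ran 30 min at 37°C; ADP was read by HTRF.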
* = called active by the depositor; [ ] = dose if it differs, or a comment. This is a sample that favours compounds with a hit; in the whole collection about 10% have one here. Unless noted, calls follow the shape of the dose curve; as a rule, active = well fitted curve in the direction sought with a large enough effect; inconclusive = small, poorly fitted or top-dose-only effect, or another doubt; inactive = no such curve, though single readings can be large; an effect the other way counts as inactive or inconclusive. Unless noted, % is scaled to controls: 0 for no effect and ±100 for the full control effect.

For CCCCC#Cc1nc(N)c2ncn([C@@H]3O[C@H](C(=O)NCC)[C@@H](O)[C@H]3O)c2n1 the results were G9a block 35%[12.7 µM].
`CC(C)NC(=S)Nc1c(N)[nH]c(=O)[nH]c1=O` gave CCT chaperon mod -1, VDR inhibitor 5%, Sfp inh -2%, G9a block 56µM*, PLK1 PBD block -6% and Mm-Cpn inhibitor 0%.
CCOC(=O)c1c(C)[nH]c(C)c1C(=O)COC(=O)c1cc2ccccc2cc1O was read as CCT chaperon mod -1, VDR inhibitor -6%, Sfp inh 12%, G9a block 50µM*, PLK1 PBD block -7% and Mm-Cpn inhibitor 0%.
Screening CCC(C)n1c(-c2cccc(S(=O)(=O)N3CCOCC3)c2)n[nH]c1=S (stereo not drawn) returned CCT chaperon mod -3, VDR inhibitor -14%, G9a block 3.2µM*, PLK1 PBD block -1% and Mm-Cpn inhibitor 0%.
`O=c1c2ccccc2n(Cc2ccccc2F)c(=O)n1-c1cccc(F)c1` gave VDR inhibitor 2% and G9a block 14%[59 µM].
Screening O=C1C(=Cc2cccn2-c2ccc(O)cc2)C(=O)c2ccccc21 returned CCT chaperon mod 2, VDR inhibitor 20%, Sfp inh -13%, PLK1 PBD block -16% and Mm-Cpn inhibitor 0%.
For CC1CN(C(NC(=O)c2ccccc2)C(Cl)(Cl)Cl)CC(C)O1 (stereo not drawn) the results were CCT chaperon mod 0, VDR inhibitor 8%, Sfp inh 16%, G9a block -6%[59 µM], PLK1 PBD block 0% and Mm-Cpn inhibitor 2%.
Screening Cc1cc(C)cc(OCC(=O)NCCc2nc3ccccc3[nH]2)c1 returned CCT chaperon mod -2, VDR inhibitor -11%, Sfp inh -1%, G9a block 10%[0.501 µM], PLK1 PBD block -10% and Mm-Cpn inhibitor 0%.
CCn1cc(C(=O)NC(=S)Nc2cccc(O)c2)cn1 was read as CCT chaperon mod 2, VDR inhibitor 4%, Sfp inh 79µM*, G9a block 11µM*, PLK1 PBD block -7% and Mm-Cpn inhibitor -1%.
Screening CC(=O)Oc1ccc(/C=C2\N=C(C3CCCCC3)OC2=O)cc1 returned CCT chaperon mod -2, VDR inhibitor 79µM*, Sfp inh 0%, G9a block 0%, PLK1 PBD block -19% and Mm-Cpn inhibitor 0%.
Screening NC(=O)C1CCN(C(=S)NCCc2ccccc2)CC1 returned CCT chaperon mod -1, VDR inhibitor 4%, Sfp inh 2%, PLK1 PBD block -10% and Mm-Cpn inhibitor -6%.
`COc1ccc(N2CCN(CC(O)COc3ccc([N+](=O)[O-])cc3)CC2)cc1` (stereo not drawn) gave CCT chaperon mod 1, VDR inhibitor -17%, Sfp inh 0%, G9a block inconclusive, PLK1 PBD block -15% and Mm-Cpn inhibitor 0%.
Screening CCC1CN(C(=O)N2CCC(C(=O)NCc3ccc(OC)cc3OC)CC2)c2cc(C)ccc2O1 (stereo not drawn) returned VDR inhibitor -4% and G9a block -46%[59 µM].
`CCOC(=O)C1CCN(Cc2ccc(F)c(F)c2)CC1` gave CCT chaperon mod -4, VDR inhibitor 19%, Sfp inh -3%, G9a block 28µM*, PLK1 PBD block -8% and Mm-Cpn inhibitor 0%.
CC(=O)N1CCN(c2ccc(NCc3ccc(-c4ccc(Br)cc4)o3)cc2)CC1 was read as VDR inhibitor 79µM* and Mm-Cpn inhibitor -13%.
`Cc1ccc(NC(=O)CN(C)C(=O)Cc2ccc3c(c2)CCC3)cc1` gave CCT chaperon mod 1, VDR inhibitor -11%, G9a block 50µM*, PLK1 PBD block -5% and Mm-Cpn inhibitor -1%.
For CCn1c(SCC(=O)N(C)CC(=O)Nc2cccc(OC)c2)nnc1-c1ccco1 the results were CCT chaperon mod 1, VDR inhibitor -8%, G9a block -30%, PLK1 PBD block -7% and Mm-Cpn inhibitor -1%.
